# Sampled rows, rich in hits. Any-hit rate of the full collection: about 3.5%.
# Bead autofluor: counter-screen for toxin protease inhibitors: compound fluorescence | compound autofluorescence counterscreen, microsphere flow cytometry; active compounds read high | fluorescence intensity (test concentration not listed) | hit rate 3.1% among 360,000; in the data active = fluorescence intensity above about 16000; inconclusive = no clear call, values can overlap the other calls
# Anthrax LF prot: blocks Bacillus anthracis lethal factor protease; P15917; multiplex microsphere protease cleavage assay, LF; inhibition, % at 10 µM; hit rate 0.12% among 360,000; AID 588501; also: plate controls were buffer without enzyme for full effect and enzyme alone for no effect
# BoNT F protease: inhibitors of Botulinum neurotoxin F light chain protease. Multiplex microsphere protease cleavage assay, flow cytometry. inhibition, % at 10 µM. hit rate 0.22% among 360,000; in the data active = inhibition above about 35%, passing the limit was not always enough; inconclusive = no clear call, values can overlap the other calls; also: plate controls were buffer without enzyme for full effect and enzyme alone for no effect
# BoNT A protease: inhibitors of Botulinum neurotoxin A light chain protease | multiplex microsphere protease substrate cleavage, flow cytometry | hit rate 0.17% among 360,000 | inhibition, % at 10 µM | AID 588499; also: plate controls were buffer without enzyme for full effect and enzyme alone for no effect
# Starred values were filed as active, the others as inactive; ? = inconclusive. Rule as the data show it, unless noted: active = inhibition above about 30%; inconclusive = no clear call, values can overlap the other calls; inactive = below that.
SMILES,Bead autofluor,Anthrax LF prot,BoNT F protease,BoNT A protease
CCC(Oc1ccccc1F)C(=O)Nc1ccc2c(c1)n(C)c(=O)n2C (centres undefined),4019,-7,38*,2
CC1(C)CC(CCNC(=O)CCl)(c2ccccc2)CCO1 (centres undefined),4052,0,6,0
O=C(c1ccc(-c2ccc(Cl)cc2)o1)N1CCN(c2ccc([N+](=O)[O-])cc2Cl)CC1,21861*,2,0,5
CC1CCCCC1NC(=O)CCn1c(=O)oc2ccccc21 (centres undefined),10700,4,20,1
CCOC(=O)c1cnc(-n2nc(C)cc2C)nc1Nc1cccc(C(=O)O)c1,21795*,1,3,1
Cc1nnc(SCC(=O)Nc2nccs2)s1,20118*,-3,-2,0
CCOC(=O)c1cc(-c2ccc(OC)cc2F)nc2c1c(C)nn2CCC#N,25362*,-4,-5,?
CCn1c(=O)cc(OCC(=O)NC2CCCCC2)c2ccccc21,16641*,0,-3,-2
CC(C)C(=O)Nc1ccc(C(=O)NNC(=O)CCCOc2ccc(Cl)cc2Cl)cc1,24267*,-3,-3,?
Cc1ccc(C(=O)NN2CCOCC2)cc1,19445*,1,0,?
Cc1ccc(NC(=O)c2cccc(-n3cnnn3)c2)cc1Cl,5706,-3,-1,1
O=C(CN1CCN(S(=O)(=O)c2ccc(F)cc2)CC1)Nc1ccc(F)cc1F,5338,1,3,1
Cc1ccc(C)c(NC(=S)N2CCC(N(C)CC3CCCO3)CC2)c1 (centres undefined),10947,-2,-2,0
Cc1ccccc1NC(=O)/C(=C/c1cccs1)NC(=O)c1ccco1,2456,0,3,0
Cc1oc(-c2ccccc2F)nc1CN1CCC(C(=O)NCc2ccco2)CC1,19776*,2,1,?
Cc1c(C(=O)Nc2ccccc2N2CCN(C)CC2)oc2ccc(F)cc12,?,?,?,-2
c1ccc(-c2nnc(CN3CCC4(CC3)OCCO4)o2)cc1,5624,-6,0,0
O=C(/C=C/c1c(Cl)cccc1Cl)NCCc1ccccc1,20277*,-1,2,1
O=C(NNc1ccc([N+](=O)[O-])cc1)C12CC3CC(CC(C3)C1)C2,20243*,0,-3,-1
Cc1ccc(S(=O)(=O)N2CCN(S(C)(=O)=O)C2C)cc1 (centres undefined),5934,-2,4,2
O=C1c2ccccc2NC(c2ccc(F)cc2)N1Cc1ccccc1 (centres undefined),3572,8,0,2
NNC(=O)c1ncoc1-c1ccc(Cl)cc1,?,-27,?,0
OCCNc1nc2ccc(Cl)cc2[nH]1,22121*,0,4,4
CCOc1ccc2[nH]c(=O)c(C(c3nnnn3CC3CCCO3)N3CCc4ccccc4C3)cc2c1 (centres undefined),5653,-5,-7,0
O=C/C(=C\Nc1ccccn1)c1nc2cc(Cl)ccc2o1,3820,-5,2,1
SMILES,Bead autofluor,Anthrax LF prot,BoNT F protease,BoNT A protease
CCOC(=O)C(=N/O)/C(C)=N/NC(C)=O,4605,-5,46*,4
CN(C)/C=C1\C(=O)N(c2ccc(Oc3ccccc3)cc2)CS1=O (centres undefined),22670*,-1,1,1
COC(=O)c1ccc2ccn(CC(=O)NC3CCCCC3)c2c1,4051,-2,?,-1
Cc1ccc([N+](=O)[O-])cc1NC(=S)NC(=O)CC(C)(C)C,19100*,1,1,2
COc1ccccc1-n1cc(C(=O)NCC(=O)N2CCN(c3ccccc3)CC2)c2ccccc2c1=O,24097*,1,-4,-3
O=C(CC1NCCNC1=O)Nc1ccc(Cl)c(Cl)c1 (centres undefined),2212,0,-5,0
O=C1CC(c2ccco2)CC(O)=C1C=Nc1cc(Cl)ccc1O (centres undefined),4222,1,22,1

# Screening data as filed in PubChem.
